# PI4K2A inh: PI4K2A (human) kinase inhibition | Q9BTU6 | purified PI4K2A, ADP-Glo luminescence, 1 h; stronger effect = lower value | activity change, negative = inhibition, % at 76.9 µM | 420,000 tested, 0.13% active | AID 1346378; in the data active = activity change below about -50%; inconclusive = mostly about -30% to -49%;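 also: -100% = wells without enzyme as full effect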
# Target sequence (Q9BTU6 whole entry, looked up): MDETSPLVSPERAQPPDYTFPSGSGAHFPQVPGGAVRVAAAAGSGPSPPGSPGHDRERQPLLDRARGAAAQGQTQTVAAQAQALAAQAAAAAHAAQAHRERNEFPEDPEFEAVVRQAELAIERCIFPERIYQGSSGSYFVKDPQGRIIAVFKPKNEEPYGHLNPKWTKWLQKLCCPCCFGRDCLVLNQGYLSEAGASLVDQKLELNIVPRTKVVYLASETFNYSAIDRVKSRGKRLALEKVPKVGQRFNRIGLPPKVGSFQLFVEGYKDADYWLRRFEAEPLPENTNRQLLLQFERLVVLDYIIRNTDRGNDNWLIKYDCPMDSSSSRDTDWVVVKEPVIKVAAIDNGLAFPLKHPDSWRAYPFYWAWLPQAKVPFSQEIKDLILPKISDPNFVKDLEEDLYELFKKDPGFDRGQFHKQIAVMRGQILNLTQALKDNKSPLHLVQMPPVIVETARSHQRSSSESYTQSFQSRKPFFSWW
#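 PI4K2A activity was measured by ADP-Glo luminescence: enzyme (4 ug/mL stock) and phosphatidylinositol (1.2 mM stock) in Tris pH 7.5/MgCl2/EGTA/Triton X-100 buffer were reacted with ATP (300 microM stock) for one hour at ambient temperature.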
# Pin1 inh: blocks the human prolyl isomerase Pin1. Q13526. Pin1 FP peptide displacement, HiFluor488, 10 min. Potency, µM (highest dose often 115 µM), inactives show at the top dose activity, negative = inhibition, most hits filed as inhibitors. 390,000 tested, 0.009% active. AID 504891; active = well fitted inhibition curve with a large enough effect in the polarisation, with a control signal flat, not every such curve was filed as active; inconclusive = small, poorly fitted or top-dose-only effect, or effect the other way, or a change in a side signal; inactive = no such curve, though single readings can be large or run the other way; the % refers to the polarisation; also: potency is read from the fitted curve at half-maximal effect; % is scaled to controls: 0 for no effect and ±100 for the full control effect
# Target sequence (Q13526 whole entry, looked up): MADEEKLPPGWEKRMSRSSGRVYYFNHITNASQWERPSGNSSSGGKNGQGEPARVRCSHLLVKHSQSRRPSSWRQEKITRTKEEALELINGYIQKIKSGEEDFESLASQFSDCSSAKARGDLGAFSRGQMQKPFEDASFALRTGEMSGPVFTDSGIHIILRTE
# B2AR arrestin: beta2AR (human) beta-arrestin recruitment activity | 330,000 tested, 0.02% active | beta-arrestin recruitment to beta2AR, cell-based reporter | Potency, µM (doses to about 46.1 µM), inactives show at the top dose activation, most hits filed as activators;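 also: potency is read from the fitted curve at half-maximal effect; 0% = DMSO controls and full agonism = EC100 isoproterenol or metaproterenol; nearly all actives have a fitted effect of over 65% in size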
# p53 reactivator: mutant p53 re-activation in reporter cells; H1299 p53-A138V BP100-luciferase reporter, luminescence, 24 h; 320,000 tested, 0.063% active; Potency, µM (doses to about 92.2 µM), without a hit: at the highest dose activity change, positive = activation, usual class: activators; AID 504706; also: potency is read from the fitted curve at half-maximal effect; % of control where 0% means no effect; nearly all actives have a fitted effect of over 45% in size
#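 p53-null H1299 cells stably carrying temperature-sensitive p53-A138V and a BP100-luciferase reporter were pinned with compounds (4-point, 1:5 series) and held 24 hrs at 37 deg C. Luminescence was read 10 min after detection reagent.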
# Giardia killer: Giardia lamblia killing. Giardia lamblia trophozoite viability. activity change, % at 7.66 µM, hits read low. 340,000 tested, 0.15% active. AID 540267; in the data active = activity change below about -80%; inconclusive = between about -30% and that limit;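 also: parasites exposed to compound for two days anaerobically before the ATP read; % is scaled to controls: 0 for no effect and ±100 for the full control effect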
#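 Luminescent ATP signal served as the viability read-out, measured 15-30 min after adding ATP detection reagent to trophozoites that had been incubated with compounds for 48 hrs at 37 deg C anaerobically at 100 cells/well.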
# Epigenetic derep: epigenetic control regulation, reporter derepression | Potency, µM (top dose mostly 53.9 µM), inactives show top-dose GFP activation, usual class: activators | AID 1865 | 280,000 tested, 0.2% active | murine LDR cells, GFP reporter derepression, 30 h; also: potency is read from the fitted curve at half-maximal effect; % of control where 0% means no effect; nearly all actives have a fitted effect of over 60% in size
#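 GFP-positive cell count by laser-scanning cytometry (objects 20–120 um) after 30 h, 37 C compound exposure of murine LDR cells; reporter is CMV-GFP integrated at a silenced locus, inducible by HDAC or DNMT inhibitors.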
# * hit, by the source's call; i = inactive; ? = inconclusive; · = no result shown; + = active, no number. A selection: hits, their analogues and other compounds. The true share with any hit is near 0.44%. Unless noted, calls follow the shape of the dose curve; as a rule, active = well fitted curve in the direction sought with a large enough effect; inconclusive = small, poorly fitted or top-dose-only effect, or another doubt; inactive = no such curve, though single readings can be large; an effect the other way counts as inactive or inconclusive.
SMILES,PI4K2A inh,Pin1 inh,B2AR arrestin,p53 reactivator,Giardia killer,Epigenetic derep
Cc1cc2c(s1)c1cnn(Cc3ccccc3C)c(=O)c1n2C,·,-2%,·,·,·,·
O=[N+]([O-])c1ccc(CN2CCN(c3ccccc3)CC2)o1,-12,-14%,-1%,·,-92*,·
Cc1ccsc1/C=C1\CCc2ccccc2C1=O,-75*,?,0%,?,?,3%
Cc1cc2c(s1)c1cnn(Cc3ccc(C(C)(C)C)cc3)c(=O)c1n2C,·,-2%,·,·,·,·
CC1CC(=O)N(CCc2ccccc2)C(=O)C1,3,9%,·,·,-9,·
O=C(N/N=C/c1ccc([N+](=O)[O-])o1)c1cn(-c2ccccc2)nc1-c1ccccc1,0,?,0%,12%,-95*,-1%
COc1ccc(/C=C/C(=O)Nc2ccc3nc(N4CCC(C)CC4)cc(C)c3c2)cc1,1,?,·,·,·,22µM*
CCCCCCCC(=O)N/N=C/c1ccc([N+](=O)[O-])o1,-1,-3%,0%,24%,-88*,1%
CN1CCN(c2cccc(CNc3nn4c(=O)c5ccccc5nc4s3)c2)CC1,·,-36%,·,·,·,·
CCc1ccc(-c2cc(C(=O)Nn3cnnc3)c3ccccc3n2)cc1,-8,0%,0%,-5%,-100*,-5%
COC(=O)C[C@H]1c2cc(F)ccc2S(=O)(=O)N1Cc1ccccc1,-60*,4%,·,·,-24,·
Cc1ccc(NS(=O)(=O)c2ccc3c(ccn3C)c2)cc1C,·,2%,·,·,·,·
Cn1c(-c2ccccc2)cc2c3no[n+]([O-])c3ccc21,-19,-1%,-1%,7.1µM*,-24,?
COc1cccc(C2c3c(ncn(Cc4cccs4)c3=N)Oc3ccc4ccccc4c32)c1 (stereo not drawn),·,27%,·,·,·,·
Cc1onc(-c2ccccc2)c1C(=O)Nc1nnc(C(C)C)s1,1,-6%,0%,12%,5,·
NC(=O)C1CCN(c2nc(-c3cccc(C(F)(F)F)c3)cs2)CC1,·,-3%,·,·,·,·
COC(=O)c1ccc(N)cc1O,-2,2%,0%,2%,-16,11%
O=C(N/N=C/c1ccc([N+](=O)[O-])o1)c1ccc2c(c1)OCO2,-3,-8%,0%,-4%,-91*,·
COc1ccc(-n2nc([N+](=O)[O-])c(=NCCCN3CCCC3=O)n2O)cc1,4,-6%,0%,21%,-85*,-3%
O=c1c(O)c(-c2ccccc2)oc2cc(O)cc(O)c12,-1,0%,0%,18%,-22,1%
CCOC(=O)C1=C(C)N=c2s/c(=C\c3ccc(O)c([N+](=O)[O-])c3)c(=O)n2C1c1ccccc1OC (stereo not drawn),2,11%,0%,-3%,?,·
COc1ccc(C(=O)c2sc3nc(-c4ccc(C)cc4)cc(C(F)(F)F)c3c2N)cc1,-2,?,·,·,-15,1µM*
N=c1n(CC(=O)O)c2ccccc2n1Cc1ccccc1Cl,-2,0%,0%,5%,-8,-4%
CCOC(=O)c1ccc(-c2ccc(/C=C(\C#N)C(=O)Nc3c(C)cccc3Cl)o2)cc1,-5,?,·,·,·,11µM*
COc1ccc(-c2cc(C(=O)NN)[nH]n2)cc1OC,-3,-3%,0%,3%,8,-1%
SMILES,PI4K2A inh,Pin1 inh,B2AR arrestin,p53 reactivator,Giardia killer,Epigenetic derep
O=C(Nc1cccc(Cl)c1N1CCOCC1)c1ccc([N+](=O)[O-])o1,6,0%,0%,10%,-86*,0%
O=C(O)CSc1cccc2cccnc12,-3,-21%,13%,1%,21,18µM*
O=C(O)c1ccc(C=C(c2nc3ccccc3s2)c2nc3ccccc3s2)cc1,0,-18%,-1%,-9%,6,10%
O=C(Nc1cccc2ccccc12)c1ccc([N+](=O)[O-])s1,0,2%,0%,-12%,-89*,2%
Cc1ccc(CNC(=O)c2ccc([N+](=O)[O-])o2)cc1,5,-4%,0%,-27%,-86*,-1%
O=C1CCc2cc([S+](=O)([O-])NC3CCOCC3)ccc2N1,·,3%,·,·,·,·
COc1ccc(Cl)cc1C(=O)OCC(=O)c1c(N)n(C)c(=O)n(C)c1=O,-71*,·,·,·,·,·
O=C(Nc1ncc([N+](=O)[O-])s1)c1ccco1,-10,47%,-1%,-1%,-90*,·
CCN1C(=S)SC(=O)C1=C1C=C(C)N(CCO)C(C)=C1,-1,?,0%,44%,-16,14µM*
C[C@@H](O)[C@H](N)C(=O)O,i,·,·,·,·,·
CN(C)Cc1c(O)ccc2cc(-c3nc4ccccc4n3C)c(=O)oc12,4,?,0%,28%,-1,·
Cc1ccc(C(=O)O/N=C(\N)c2ccccn2)cc1,-86*,-4%,0%,-11%,-26,·
COc1ccc2ncnc(NCc3cccs3)c2c1-c1ccc2c(c1)OCO2,·,-6%,·,·,·,·
COc1cccc(C(=O)Nc2ccc(C(=O)O)cc2)c1,-64*,5%,1%,1%,-16,4%
c1ccc(C2=NCCCO2)cc1,5,·,·,·,·,·
CC(C)(C)C(=O)Nc1cc2nn(-c3ccccc3)nc2cc1Cl,-26,1%,0%,-4%,-93*,0%
O=C(N/N=C/c1ccc([N+](=O)[O-])o1)c1cn(-c2ccccc2)nc1-c1ccc(Cl)cc1,-4,1%,0%,-2%,-90*,-2%
Nc1ccn([C@@H]2O[C@H](CO)[C@@H](O)C2(F)F)c(=O)n1,-1,·,·,·,·,·
CSc1ccc(/C=c2\s/c(=C\C(=O)C(C)(C)C)n(CC(=O)NCCC3=CCCCC3)c2=O)cc1,8,?,0%,13%,-22,20µM*
Cc1oc(=O)oc1COC(=O)[C@@H]1N2C(=O)[C@@H](NC(=O)[C@H](N)c3ccccc3)[C@H]2SC1(C)C,1,·,·,·,·,·
COc1ccc(-c2nc3ccccc3n2Cc2ccccc2)cc1COc1ccc(NC(C)=O)cc1,·,14%,·,·,·,·
CC(C)(C)c1ccc(C(=O)O/N=C(\N)c2ccccn2)cc1,?,-2%,0%,-7%,?,·
COCCNC(=S)N/N=C(\C)c1ccc(Cl)s1,4,-2%,10µM*,3%,3,?
[Cl][In]([Cl])[Cl],+,·,·,·,·,·
CCCNC(=O)c1ccccc1NC(=O)Nc1ccccc1C,-2,-3%,0%,-11%,1,1%
CCOC(=O)/C(=C\C=C1/Sc2ccccc2N1CC)C(C)=O,6,?,-1%,-6%,15,16µM*
CCN(CC)c1ccc(C(=O)O)cc1,-3,2%,-1%,-17%,7,0%
C/C=C/c1ccc(O)c(OC)c1,2,0%,-1%,4%,-9,·
Brc1ccc(N=Nc2ccc3ccccc3n2)cc1,?,?,0%,12%,-81*,-3%
COc1ccc(/C=C/c2nc3ccccc3n2C)cc1,-88*,-4%,0%,-4%,?,1%
